Reference: the supplement of paper PMC10849652
Of roughly 7,900 targets only a part is listed; those with a hit were picked by preference. About 0.6% of all pairs of compound and target were hits. Unmarked numbers belong to inactive results.

Tests used:
Assay in all cases: log2 fold change, soluble protein after heating vs DMSO (PISA); higher = thermal stabilisation; K562 cells, 10 uM, 30 min; active = over 0.2 and 3.5 SD of the protein, either way, in both replicates (recomputed)
IRAK-1-4 Inhibitor I = compound: C1COCCN1CCN2C3=CC=CC=C3N=C2NC(=O)C4=CC(=CC=C4)[N+](=O)[O-] [IRAK-1-4 Inhibitor I]
Method in brief: (§1)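 Values are thermal stability changes relative to control samples and are taken from duplicates. They are stated as log2 fold changes. Before quantification by TMTpro 16plex LC-MS/MS with equalised channel sums, K562 cells at 2×10^6 cells/mL were treated with 10 μM compound for 30 min, heated in aliquots for 3 min across 48°C-58°C, pooled, extracted in PBS with 0.5% NP-40 at 4°C, and centrifuged at 21,000xg for 90 min to give the soluble supernatant.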

ibrutinib = compound: C=CC(=O)N1CCC[C@@H](n2nc(-c3ccc(Oc4ccccc4)cc3)c3c(N)ncnc32)C1 [ibrutinib]
Method in brief: as §1

[1] = compound: CC(=O)c1cnc2ccc(-c3cc(Cl)c(O)c(Cl)c3)nc2c1N[C@H]1CC[C@H](CN(C)C)CC1
Method in brief: as §1

ralimetinib = compound: CC(C)(C)Cn1c(N)nc2ccc(-c3[nH]c(C(C)(C)C)nc3-c3ccc(F)cc3)nc21 [ralimetinib]
Method in brief: as §1

[2] = compound: CC(C)(O)CC(=O)NCCn1ccc2ncnc(Nc3ccc(Oc4cccc(C(F)(F)F)c4)c(Cl)c3)c21
Method in brief: as §1

[3] = compound: CC(C)C1=C2N=C(C=C(N2N=C1)NCC3=CC=CC=C3)NCCCCCCN
Method in brief: as §1

[4] = compound: CC(C)C[C@@H](C=O)NC(=O)[C@H](CC(C)C)NC(=O)[C@H](CC(C)C)NC(=O)OCc1ccccc1
Method in brief: as §1

pinometostat = compound: CC(C)N(C[C@H]1O[C@@H](n2cnc3c(N)ncnc32)[C@H](O)[C@@H]1O)[C@H]1C[C@@H](CCc2nc3cc(C(C)(C)C)ccc3[nH]2)C1 [pinometostat]
Method in brief: as §1

[5] = compound: CC1=C(C(CC(=O)N1)C2=CC=C(C=C2)C(F)(F)F)C(=O)NC3=C(C=C4C(=C3)C=NN4)F
Method in brief: as §1

[6] = compound: CC1=C(C2=C(C=C1)C(=O)C3=CC=CC=C3N2CCCN)C
Method in brief: as §1

[7] = compound: CC1=C(C=C(C=C1)NC(=O)C2=CC(=CC=C2)C(C)(C)C#N)NC3=CC4=C(C=C3)N=CN(C4=O)C
Method in brief: as §1

[8] = compound: CC1=C(C=C(C=C1)NC(=O)C2=CC(=CC=C2)N(C)C)NC(=O)C3=CC=C(C=C3)O
Method in brief: as §1

[9] = compound: CC1=CC=C(C=C1)SC2=C3C=C(SC3=CN=C2)C(=O)N
Method in brief: as §1

[10] = compound: CC1=NC(=CC=C1)C2=C(N=C(N2)C(C)(C)C)C3=CC4=NC=CN=C4C=C3
Method in brief: as §1

Nexturastat A = compound: CCCCN(Cc1ccc(C(=O)NO)cc1)C(=O)Nc1ccccc1 [Nexturastat A]
Method in brief: as §1

vemurafenib = compound: CCCS(=O)(=O)Nc1ccc(F)c(C(=O)c2c[nH]c3ncc(-c4ccc(Cl)cc4)cc23)c1F [vemurafenib]
Method in brief: as §1

[11] = compound: CCCS(=O)(=O)Nc1ccc(F)c(C(=O)c2c[nH]c3ncc(Cl)cc23)c1F
Method in brief: as §1

[12] = compound: CCCc1cc(C)[nH]c(=O)c1CNC(=O)c1cc(-c2ccnc(N3CCN(C)CC3)c2)cc2c1cnn2C(C)C
Method in brief: as §1

givinostat = compound: CCN(CC)Cc1ccc2cc(COC(=O)Nc3ccc(C(=O)NO)cc3)ccc2c1 [givinostat]
Method in brief: as §1

barasertib = compound: CCN(CCCOc1ccc2c(Nc3cc(CC(=O)Nc4cccc(F)c4)[nH]n3)ncnc2c1)CCOP(=O)(O)O [barasertib]
Method in brief: as §1

Chain of UniProt P55795 (P55795 whole entry, looked up): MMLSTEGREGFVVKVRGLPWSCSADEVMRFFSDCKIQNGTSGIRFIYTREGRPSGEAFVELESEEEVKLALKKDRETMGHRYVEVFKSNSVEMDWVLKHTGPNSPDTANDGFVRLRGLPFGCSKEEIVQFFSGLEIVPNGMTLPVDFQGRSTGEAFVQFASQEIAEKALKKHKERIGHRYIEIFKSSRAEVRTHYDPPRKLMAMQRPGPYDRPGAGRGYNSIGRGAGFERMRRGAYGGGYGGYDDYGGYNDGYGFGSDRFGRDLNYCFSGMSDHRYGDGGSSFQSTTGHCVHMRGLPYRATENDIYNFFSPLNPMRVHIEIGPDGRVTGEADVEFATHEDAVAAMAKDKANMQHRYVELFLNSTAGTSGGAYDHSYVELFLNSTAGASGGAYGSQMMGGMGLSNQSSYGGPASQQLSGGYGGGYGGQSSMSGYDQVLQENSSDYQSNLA
Chain of UniProt Q01628 (Q01628 whole entry, looked up): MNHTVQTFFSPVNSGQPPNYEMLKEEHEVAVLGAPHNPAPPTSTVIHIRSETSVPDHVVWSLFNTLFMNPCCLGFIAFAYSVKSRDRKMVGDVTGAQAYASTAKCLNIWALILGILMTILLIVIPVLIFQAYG
Chain of UniProt P49841 (P49841 whole entry, looked up): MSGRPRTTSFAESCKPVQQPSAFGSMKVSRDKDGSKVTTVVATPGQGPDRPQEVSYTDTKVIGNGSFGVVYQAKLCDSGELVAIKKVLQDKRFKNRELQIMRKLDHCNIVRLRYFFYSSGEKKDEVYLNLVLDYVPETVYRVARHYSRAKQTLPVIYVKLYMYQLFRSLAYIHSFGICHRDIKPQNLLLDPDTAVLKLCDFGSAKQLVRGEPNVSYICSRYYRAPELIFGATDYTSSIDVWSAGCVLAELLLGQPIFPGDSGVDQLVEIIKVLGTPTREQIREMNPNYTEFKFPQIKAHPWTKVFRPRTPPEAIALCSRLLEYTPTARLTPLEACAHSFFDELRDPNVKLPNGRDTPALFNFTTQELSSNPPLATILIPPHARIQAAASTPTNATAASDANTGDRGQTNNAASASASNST
Chain of UniProt Q86YM7 (Q86YM7 whole entry, looked up): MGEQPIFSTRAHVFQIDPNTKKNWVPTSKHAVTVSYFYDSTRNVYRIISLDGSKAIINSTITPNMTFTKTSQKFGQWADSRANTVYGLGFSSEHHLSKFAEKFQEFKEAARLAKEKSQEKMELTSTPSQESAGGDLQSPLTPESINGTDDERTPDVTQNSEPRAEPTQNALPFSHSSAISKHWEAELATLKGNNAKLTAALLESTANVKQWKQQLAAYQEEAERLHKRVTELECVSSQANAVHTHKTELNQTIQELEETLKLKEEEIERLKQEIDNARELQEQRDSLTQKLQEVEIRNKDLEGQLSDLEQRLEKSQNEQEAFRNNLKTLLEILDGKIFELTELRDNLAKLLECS
Chain of UniProt Q9P2D3 (Q9P2D3 whole entry, looked up): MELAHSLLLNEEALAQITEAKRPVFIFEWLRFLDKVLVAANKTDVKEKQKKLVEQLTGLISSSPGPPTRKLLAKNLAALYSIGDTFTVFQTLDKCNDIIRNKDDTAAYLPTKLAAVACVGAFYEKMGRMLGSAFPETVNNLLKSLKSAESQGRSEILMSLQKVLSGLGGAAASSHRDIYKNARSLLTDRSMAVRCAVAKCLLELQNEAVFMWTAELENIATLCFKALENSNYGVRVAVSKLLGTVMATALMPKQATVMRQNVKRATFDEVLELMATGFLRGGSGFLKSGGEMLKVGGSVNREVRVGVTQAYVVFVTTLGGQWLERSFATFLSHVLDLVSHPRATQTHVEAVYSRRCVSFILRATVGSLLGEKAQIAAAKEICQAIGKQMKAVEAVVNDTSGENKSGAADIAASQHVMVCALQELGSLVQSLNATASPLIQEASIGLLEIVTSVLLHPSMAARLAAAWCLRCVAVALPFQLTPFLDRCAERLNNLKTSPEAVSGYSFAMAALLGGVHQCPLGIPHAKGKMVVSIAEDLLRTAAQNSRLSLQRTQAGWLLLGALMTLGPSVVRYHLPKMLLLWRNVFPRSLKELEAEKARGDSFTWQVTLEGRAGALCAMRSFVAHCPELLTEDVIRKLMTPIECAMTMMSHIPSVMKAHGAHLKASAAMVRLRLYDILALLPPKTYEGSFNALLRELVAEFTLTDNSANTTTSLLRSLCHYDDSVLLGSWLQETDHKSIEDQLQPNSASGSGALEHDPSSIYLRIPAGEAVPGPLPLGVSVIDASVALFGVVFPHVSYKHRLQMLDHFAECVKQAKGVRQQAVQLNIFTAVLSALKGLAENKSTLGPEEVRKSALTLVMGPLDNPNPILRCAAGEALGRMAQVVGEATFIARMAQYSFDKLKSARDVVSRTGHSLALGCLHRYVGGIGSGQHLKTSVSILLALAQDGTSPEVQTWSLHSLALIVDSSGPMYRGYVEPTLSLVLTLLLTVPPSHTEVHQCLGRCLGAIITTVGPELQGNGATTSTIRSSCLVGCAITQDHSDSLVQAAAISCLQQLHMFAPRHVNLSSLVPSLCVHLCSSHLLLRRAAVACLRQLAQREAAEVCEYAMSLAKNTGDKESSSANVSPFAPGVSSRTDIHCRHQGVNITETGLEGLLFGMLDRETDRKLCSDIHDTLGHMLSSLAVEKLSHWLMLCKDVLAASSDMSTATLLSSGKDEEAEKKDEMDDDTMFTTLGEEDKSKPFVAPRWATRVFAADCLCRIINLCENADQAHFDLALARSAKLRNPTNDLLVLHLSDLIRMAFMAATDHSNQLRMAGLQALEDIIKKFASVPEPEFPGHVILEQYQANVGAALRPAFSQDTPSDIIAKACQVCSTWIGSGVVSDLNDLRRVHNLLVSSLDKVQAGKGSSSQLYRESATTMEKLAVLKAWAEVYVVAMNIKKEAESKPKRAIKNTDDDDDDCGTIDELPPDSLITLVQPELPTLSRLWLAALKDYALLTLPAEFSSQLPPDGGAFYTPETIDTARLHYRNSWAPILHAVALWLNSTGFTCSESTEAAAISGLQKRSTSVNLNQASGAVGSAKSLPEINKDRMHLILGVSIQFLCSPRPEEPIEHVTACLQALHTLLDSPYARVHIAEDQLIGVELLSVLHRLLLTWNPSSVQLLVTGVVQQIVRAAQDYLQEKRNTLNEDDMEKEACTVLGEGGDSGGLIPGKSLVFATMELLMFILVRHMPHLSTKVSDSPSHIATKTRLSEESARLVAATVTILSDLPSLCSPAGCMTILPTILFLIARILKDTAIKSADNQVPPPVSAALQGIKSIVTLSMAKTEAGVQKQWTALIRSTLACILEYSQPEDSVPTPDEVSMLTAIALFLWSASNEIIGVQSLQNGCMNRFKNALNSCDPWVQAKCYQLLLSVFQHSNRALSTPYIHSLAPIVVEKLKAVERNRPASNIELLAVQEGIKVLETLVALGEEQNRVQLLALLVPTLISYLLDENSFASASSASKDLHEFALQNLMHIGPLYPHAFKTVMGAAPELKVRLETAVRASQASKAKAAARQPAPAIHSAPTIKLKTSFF
Chain of UniProt P69905 (P69905 whole entry, looked up): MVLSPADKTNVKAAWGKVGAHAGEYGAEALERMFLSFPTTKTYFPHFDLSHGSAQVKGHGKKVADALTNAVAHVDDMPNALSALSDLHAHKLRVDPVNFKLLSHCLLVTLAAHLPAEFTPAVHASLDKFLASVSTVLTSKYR
Chain of UniProt Q06546 (Q06546 whole entry, looked up): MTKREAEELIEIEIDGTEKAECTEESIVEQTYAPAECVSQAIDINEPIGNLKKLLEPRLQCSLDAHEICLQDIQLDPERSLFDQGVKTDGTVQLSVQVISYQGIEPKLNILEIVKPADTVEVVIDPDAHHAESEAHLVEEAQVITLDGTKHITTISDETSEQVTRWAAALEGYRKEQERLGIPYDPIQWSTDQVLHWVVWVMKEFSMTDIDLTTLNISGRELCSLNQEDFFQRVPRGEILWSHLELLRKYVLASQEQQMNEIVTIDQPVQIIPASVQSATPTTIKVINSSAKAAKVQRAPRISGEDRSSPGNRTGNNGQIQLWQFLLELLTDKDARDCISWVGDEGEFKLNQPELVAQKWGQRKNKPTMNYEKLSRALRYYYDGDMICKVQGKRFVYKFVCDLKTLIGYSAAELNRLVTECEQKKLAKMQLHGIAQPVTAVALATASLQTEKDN
Chain of UniProt Q8NCW6 (Q8NCW6 whole entry, looked up): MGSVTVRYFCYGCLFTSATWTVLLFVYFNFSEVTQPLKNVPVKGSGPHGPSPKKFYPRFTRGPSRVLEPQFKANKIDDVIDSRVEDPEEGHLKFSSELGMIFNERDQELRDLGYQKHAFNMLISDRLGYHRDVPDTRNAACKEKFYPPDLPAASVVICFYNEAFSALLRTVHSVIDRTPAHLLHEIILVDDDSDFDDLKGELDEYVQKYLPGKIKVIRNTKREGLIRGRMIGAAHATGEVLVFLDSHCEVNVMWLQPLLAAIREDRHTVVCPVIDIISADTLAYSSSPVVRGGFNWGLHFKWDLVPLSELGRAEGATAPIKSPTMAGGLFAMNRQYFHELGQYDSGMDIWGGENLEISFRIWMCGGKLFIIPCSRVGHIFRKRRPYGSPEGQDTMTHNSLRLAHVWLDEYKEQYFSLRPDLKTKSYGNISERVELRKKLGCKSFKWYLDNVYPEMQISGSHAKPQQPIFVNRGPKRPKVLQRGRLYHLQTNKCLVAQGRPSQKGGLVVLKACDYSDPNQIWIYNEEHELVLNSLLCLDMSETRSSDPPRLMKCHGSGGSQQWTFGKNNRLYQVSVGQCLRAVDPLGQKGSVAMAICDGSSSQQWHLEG
Chain of UniProt Q9NRD1 (Q9NRD1 whole entry, looked up): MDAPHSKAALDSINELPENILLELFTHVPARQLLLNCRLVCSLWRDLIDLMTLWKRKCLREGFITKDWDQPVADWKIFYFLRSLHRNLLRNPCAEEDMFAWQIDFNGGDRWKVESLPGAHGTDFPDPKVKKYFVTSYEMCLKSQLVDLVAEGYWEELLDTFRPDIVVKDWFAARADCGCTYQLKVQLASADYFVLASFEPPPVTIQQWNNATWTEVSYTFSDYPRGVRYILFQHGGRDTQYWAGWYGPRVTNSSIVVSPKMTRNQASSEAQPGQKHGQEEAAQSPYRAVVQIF

Row | Target | log2 fold change (IRAK-1-4 Inhibitor I) | log2 fold change (ibrutinib) | log2 fold change [1] | log2 fold change (ralimetinib) | log2 fold change [2] | log2 fold change [3] | log2 fold change [4] | log2 fold change (pinometostat) | log2 fold change [5] | log2 fold change [6] | log2 fold change [7] | log2 fold change [8] | log2 fold change [9] | log2 fold change [10] | log2 fold change (Nexturastat A) | log2 fold change (vemurafenib) | log2 fold change [11] | log2 fold change [12] | log2 fold change (givinostat) | log2 fold change (barasertib)
1 | HNRNPH2 (UniProt P55795) | -0.081 | -0.024 | -0.134 | 0.137 | -0.067 | -0.345 (active) | 0.124 | 0 | 0.193 | -0.104 | 0.064 | -0.027 | 0.079 | 0.058 | 0.044 | 0.048 | 0.208 | 0.095 | 0.109 | 0.014
2 | FBXO6 (UniProt Q9NRD1) | -0.015 | 0.015 | -0.068 | 0.004 | -0.127 | 0.437 (active) | -0.046 | -0.021 | -0.043 | 0.068 | 0.006 | 0.006 | 0.048 | 0.026 | -0.04 | 0.044 | 0.014 | -0.01 | -0.093 | -0.008
3 | HIP1 (UniProt O00291) | -0.002 | 0.083 | -0.07 | -0.003 | -0.035 | -0.056 | 0.079 | 0.045 | 0.074 | 0.038 | -0.086 | -0.004 | -0.028 | 0.002 | 0.286 (active) | -0.003 | 0.056 | 0.233 | 0.043 | 0.01
4 | GLB1 (UniProt P16278) | 0.041 | 0.033 | -0.005 | -0.009 | 0.048 | -0.282 (active) | 0.062 | 0.021 | 0.014 | -0.015 | -0.051 | -0.026 | -0.033 | -0.038 | 0.086 | -0.017 | -0.007 | 0.003 | 0.002 | -0.027
5 | HTATIP2 isoform 3 (UniProt Q9BUP3) | 0.007 | 0.003 | -0.034 | 0.077 | 0.651 (active) | -0.182 | -0.021 | 0.006 | -0.017 | 0.025 | 0.065 | -0.093 | 0.011 | -0.007 | -0.14 | 0.057 | 0.039 | 0.059 | 0.012 | 0.041
6 | FOXK1 (UniProt P85037) | 0.046 | 0.121 | -1.03 (active) | -0.027 | 0.015 | 0.111 | 0.052 | -0.002 | -0.05 | 0.154 | 0.323 | -0.01 | -0.362 | -0.063 | -0.091 | 0.097 | 0.182 | -0.129 | -0.025 | -0.221
7 | IFITM3 (UniProt Q01628) | -0.067 | -0.02 | -0.241 | 0.031 | 0.108 | -0.082 | 0.008 | -0.181 | -0.207 | 0.163 | -0.058 | 0.074 | 0.148 | -0.059 | -0.425 (active) | 0.177 | 0.2 | 0.218 | -0.036 | 0.051
8 | HSPA8 (UniProt P11142) | 0.032 | -0.015 | 0.014 | -0.004 | 0.029 | 0.037 | -0.013 | -0.023 | -0.009 | -0.016 | 0.021 | 0.005 | -0.025 | 0.011 | -0.011 | -0.008 | -0.02 | 0.04 | -0.02 | -0.005
9 | HEATR5B (UniProt Q9P2D3) | -0.002 | 0.017 | 0.014 | 0.04 | -0.021 | -0.063 | 0.023 | 0.008 | 0.022 | 0.01 | 0.013 | 0.005 | 0.03 | 0.022 | 0.219 (active) | 0.019 | -0.014 | -0.024 | 0.07 | 0
10 | GATA1 (UniProt P15976) | 0.038 | 0.015 | 0.051 | 0.041 | 0.027 | 0.047 | 0.088 | 0.027 | 0.081 | -0.368 (active) | -0.05 | 0.02 | -0.085 | -0.029 | -0.104 | -0.06 | -0.035 | -0.003 | -0.047 | -0.034
11 | GALNT11 (UniProt Q8NCW6) | -0.008 | -0.088 | -0.022 | 0.065 | 0.018 | 0.015 | 0.038 | 0.045 | 0.002 | 0.039 | 0.011 | 0.049 | -0.024 | -0.041 | -0.032 | 0.009 | -0.035 | -0.002 | 0.027 | 0.118
12 | GSK3B isoform 2 (UniProt P49841) | 0.017 | 0.019 | 0.144 | -0.005 | -0.07 | 0.004 | -0.031 | -0.022 | -0.008 | -0.017 | 0.015 | -0.022 | 0.044 | 0.034 | 0.003 | -0.008 | -0.018 | -0.066 | -0.07 | -0.017
13 | GABPA (UniProt Q06546) | -0.004 | -0.014 | -0.054 | 0.001 | -0.107 | -0.243 | -0.013 | -0.007 | -0.043 | -0.175 | -0.007 | -0.011 | 0.064 | 0.039 | 0.008 | 0.062 | 0.09 | -0.004 | 0.17 | 0.022
14 | HOMER1 (UniProt Q86YM7) | 0.104 | 0.009 | -0.043 | 0.004 | 0.03 | 0.034 | -0.088 | -0.225 (active) | 0.038 | 0.093 | -0.049 | -0.059 | -0.009 | 0.125 | -0.138 | -0.021 | 0.071 | 0.085 | 0.007 | 0.036
15 | HBA1 (UniProt P69905) | 0.002 | 0.007 | -0.03 | -0.037 | -0.035 | 0.094 | -0.056 | 0.025 | -0.019 | 0.127 | 0.021 | -0.068 | 0.071 | 0.018 | 0.015 | 0.137 | 0.037 | -0.038 | -0.061 | 0.072
16 | GBF1 (UniProt Q92538) | -0.033 | -0.049 | -0.044 | 0.017 | -0.05 | -0.088 | 0.015 | 0.115 | -0.016 | 0.007 | -0.049 | -0.071 | -0.012 | -0.028 | 0.078 | 0.028 | 0.059 | 0.014 | 0.07 | 0.028
